In all, about 69,000 compounds went through this assay and about 1,000 (1.4%) showed an effect of 50% or more. The full list was thinned out, with strong results kept by preference.
System: Leishmania donovani
Assay: Leishmania intramacrophage assay
Type: functional, organism-based
Set-up: scale not given: in the data most compounds retested in dose-response had high values

CCC(CNC(=O)c1ccccc1OC)N1CCc2ccccc2C1 (stereo not drawn)
Percent Effect (30.3 µM, […]): 6.323%

CC(C)OCCCNC(=O)CS(=O)(=O)Cc1ccc(Cl)cc1
Percent Effect (30 µM): -19.7%

COCC(=O)N1CCN(Cn2nc(C)c(Br)c2C)CC1
Percent Effect (30.3 µM, […]): 52.22%

CCC(=O)N1CCCN(Cn2nc(C)c(Br)c2C)CC1
Percent Effect (30.3 µM, […]): -2.566%

COC(=O)N1CCCN(Cn2nc(C)c(Br)c2C)CC1
Percent Effect (30.3 µM, […]): -25.9%

Cc1ccn(Cc2nc(C(C)OCC(C)C)no2)c(=O)c1 (stereo not drawn)
Percent Effect (30.3 µM, […]): 4.888%

Cc1[nH]ccc1C(=O)N1CCC2(CC1)c1nc[nH]c1CCN2CC(C)C
Percent Effect (30.3 µM, […]): 14.63%

COc1cccc(C(O)CNC(=O)CC2CCCCC2)c1 (stereo not drawn)
Percent Effect (30.3 µM, […]): -1.709%

CCN1CCC(CC(=O)NCC(O)c2cccc(OC)c2)CC1 (stereo not drawn)
Percent Effect (30.3 µM, […]): 23.15%

CN1CCC(NCC(O)c2cccc(OCc3ccccc3)c2)CC1 (stereo not drawn)
Percent Effect (30.3 µM, […]): 100.4%

OC(CNC1CCOCC1)c1cccc(OCc2ccccc2)c1 (stereo not drawn)
Percent Effect (30.3 µM, […]): 10.21%

c1ccc(COc2cccc(CNC3CCc4ncnn4C3)c2)cc1 (stereo not drawn)
Percent Effect (30 µM): -0.9201%

OC(CNC1CCSCC1)c1cccc(OCc2ccccc2)c1 (stereo not drawn)
Percent Effect (30.3 µM, […]): 77.88%

CN(Cc1cnn(C)c1)C(=O)Cc1ccc2c(c1)OCCO2
Percent Effect (30.3 µM, […]): 1.956%

COCCCN(C)C1CCCN(Cc2noc(C)n2)C1 (stereo not drawn)
Percent Effect (30 µM, 30.03 µM): 26.31%

Cc1nc(CN(C)C2CCN(Cc3cccc4c3OCCO4)C2)no1 (stereo not drawn)
Percent Effect (30 µM): 6.673%

Cn1ccnc1CCNC(=O)NCCC1CCCCO1 (stereo not drawn)
Percent Effect (30.3 µM, […]): 11.89%

O=C(C1CCOC1)N1C[C@H]2CN(c3ccccc3)C(=O)[C@H]2C1 (stereo partly drawn)
Percent Effect (30.3 µM, […]): 6.072%

CCc1ncncc1C(=O)NCCN1CCC(C)CC1
Percent Effect (30 µM, 30.03 µM): 18.33%

CC1CCN(CCNC(=O)c2cncnc2C(C)C)CC1
Percent Effect (30 µM, 30.03 µM): 11.52%

Cc1ncncc1C(=O)NCCN1CCC(C)CC1
Percent Effect (30.3 µM, […]): 57.89%

Cn1cnnc1C1CCCN(C(=O)NCCOc2ccccc2)C1 (stereo not drawn)
Percent Effect (30 µM, 30.03 µM): 2.584%

CCc1nc(C2CCCN2C(=O)CCc2cscn2)no1 (stereo not drawn)
Percent Effect (30 µM): -30.43%

Cc1cccc(CN(Cc2ccccn2)S(=O)(=O)N(C)C)c1
Percent Effect (30.3 µM, […]): 9.457%

Cc1cccc(CN(Cc2ccccn2)Cc2ncc(C(C)(C)C)o2)c1
Percent Effect (30.3 µM, […]): 68.09%

CCN(Cc1cccc(Cl)c1)Cc1ncc(C(C)(C)C)o1
Percent Effect (30.3 µM, […]): 12.9%

Cc1ccc(F)c(C(=O)N2C[C@@H](C(=O)O)[C@H](c3ccncc3)C2)c1Cl
Percent Effect (30.3 µM, […]): 16.35%

O=S1(=O)CCC(c2nc(-c3cccc(Br)c3)no2)C1 (stereo not drawn)
Percent Effect (30.3 µM, […]): 2.793%

COCCN(Cc1cnn(C)c1)Cc1ccc(C)o1
Percent Effect (30.3 µM, […]): 22%

COCCN(Cc1cnn(C)c1)CC1CCOC1 (stereo not drawn)
Percent Effect (30.3 µM, […]): -5.95%

COCCN(Cc1cnn(C)c1)CC1CCN(C(C)C)CC1
Percent Effect (30.3 µM, […]): 53.86%

c1ccc2c(N3CCCC3Cn3cccn3)ncnc2c1 (stereo not drawn)
Percent Effect (30 µM, 30.03 µM): 38.82%

Cc1nccn1CC1CCCN1S(=O)(=O)Cc1ccccc1F (stereo not drawn)
Percent Effect (30 µM, 30.03 µM): 17.08%

COCc1noc(-c2cc(Cl)c3c(c2)OCO3)n1
Percent Effect (30.3 µM, […]): -15.75%

O=C(CCn1c(=O)oc2ccccc21)NCC(O)c1ccc(F)c(F)c1 (stereo not drawn)
Percent Effect (30.3 µM, […]): 41.71%

O=C(CCn1c(=O)oc2ccccc21)NCC(O)c1ccccc1 (stereo not drawn)
Percent Effect (30.3 µM, […]): 50.97%

O=C(CCn1c(=O)oc2ccccc21)NCC(O)c1ccc(Cl)cc1 (stereo not drawn)
Percent Effect (30.3 µM, […]): 46.94%

OC1=C2C(=Nc3n[nH]c(O)c3C2c2ccccc2Cl)CCC1 (stereo not drawn)
Percent Effect (30.3 µM, […]): 11.34%

CN(C)c1cncc(C2CCN(CCO)CC2)n1
Percent Effect (30 µM, 30.03 µM): 34.76%

COCC(=O)N1Cc2nccn2CC(CN(C)Cc2cccnc2)C1 (stereo not drawn)
Percent Effect (30.3 µM, […]): 24.51%

CN(Cc1cccnc1)CC1CN(C(N)=O)Cc2nccn2C1 (stereo not drawn)
Percent Effect (30.3 µM, […]): 59.79%

CCC(=O)N1Cc2nccn2CC(CN(C)Cc2cccnc2)C1.O=C(O)C(F)(F)F.O=C(O)C(F)(F)F (stereo not drawn)
Percent Effect (30 µM, 30.03 µM): 14.09%

NC(=O)CCn1cc(CNCCCc2ccccc2O)c2ccccc21
Percent Effect (30.3 µM, […]): 30.89%

Cc1ccsc1CNCC1CCCN1c1cccnn1 (stereo not drawn)
Percent Effect (30 µM): 29.66%

CC(C)N1CCC2(CCCN(Cc3ccc(F)cc3)C2=O)C1 (stereo not drawn)
Percent Effect (30.3 µM, […]): 12.06%

CCCc1cc(N2CCC(N[C@H]3CC[C@H](O)CC3)CC2)nc(C)n1
Percent Effect (30.3 µM, […]): 8.442%

Cc1nn(C)c2cn(CC(=O)N3CCN(c4ccccc4)CC3)nc12
Percent Effect (30.3 µM, […]): 30.49%

CN1CCN(c2ccc(Br)cc2NC(=O)c2ccco2)CC1
Percent Effect (30.3 µM, […]): 53.58%

CN1CCN(c2ccccc2NC(=O)c2ccco2)CC1
Percent Effect (30.3 µM, […]): 13.32%

CN1CCN(c2ccc(Cl)cc2NC(=O)c2ccco2)CC1
Percent Effect (30.3 µM, […]): 18.57%

Cc1ccc(C(=O)O)cc1-c1cccc2c1CCNC2
Percent Effect (30.3 µM, […]): 17.04%

O=C(c1ccnnc1)N1C[C@H](OCC2CC2)[C@H]2COC[C@H]21
Percent Effect (30.3 µM, […]): 15.2%

CCOc1ccc(Cl)c(C(=O)NC(C(N)=O)c2ccccc2)n1 (stereo not drawn)
Percent Effect (30.3 µM, […]): 28.97%
